Laboratory results taken from PubChem BioAssay (NCI).
This is part of a sample that, as a whole, favours compounds with a hit. Of some 83,000 tested, about 20% had one in any assay.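 The endpoint reported here, percent growth, reads 100 for growth as untreated, 0 for no net growth and -100 for all cells dead.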 The source made the active and inactive calls. Rule for the calls: active = growth percent below 10; inactive = the rest.

Key:
Assay in all cases: NCI-60 one-dose screen, 48 h (100 = growth as untreated, 0 = no growth, -100 = all killed)
Conditions in all cases: 10 µM unless noted
SR leukemia = system: SR leukemia
OVCAR-8 ovarian = system: OVCAR-8 ovarian
OVCAR-5 ovarian = system: OVCAR-5 ovarian
OVCAR-4 ovarian = system: OVCAR-4 ovarian
SK-OV-3 ovarian = system: SK-OV-3 ovarian
IGROV1 ovarian = system: IGROV1 ovarian
HS 578T breast = system: HS 578T breast
NCI/ADR-RES ovarian = system: NCI/ADR-RES ovarian
T-47D breast = system: T-47D breast
BT-549 breast = system: BT-549 breast
MDA-MB-435 melanoma = system: MDA-MB-435 melanoma
SW-620 colon = system: SW-620 colon
MCF7 breast = system: MCF7 breast
HCT-116 colon = system: HCT-116 colon
HCC-2998 colon = system: HCC-2998 colon
KM12 colon = system: KM12 colon
OVCAR-3 ovarian = system: OVCAR-3 ovarian
RPMI-8226 leukemia = system: RPMI-8226 leukemia

Measured: growth

Cc1ccc2sc3c(c2c1)OC(N)=C(C#N)C3c1cccc(F)c1 (stereo not given)
inactive: OVCAR-5 ovarian 14.4% | OVCAR-4 ovarian 20.3% | SK-OV-3 ovarian 22.5% | IGROV1 ovarian 18.8% | T-47D breast 35.5% | SW-620 colon 15.2% | MCF7 breast 15.2%
active: SR leukemia 9.55% | OVCAR-8 ovarian 4.8% | HS 578T breast 5.7% | NCI/ADR-RES ovarian 5.79% | BT-549 breast -6.44% | MDA-MB-435 melanoma -28.6% | HCT-116 colon -24.6% | HCC-2998 colon 6.17% | KM12 colon 2.9%

COc1ccccc1NCc1cccn1Cc1ccc(F)cc1
inactive: SR leukemia 100% | OVCAR-8 ovarian 103% | OVCAR-4 ovarian 96.9% | SK-OV-3 ovarian 116% | IGROV1 ovarian 88.8% | OVCAR-3 ovarian 112% | HS 578T breast 105% | NCI/ADR-RES ovarian 93.7% | T-47D breast 97% | BT-549 breast 93.3% | MDA-MB-435 melanoma 99.6% | SW-620 colon 98.2% | MCF7 breast 93.1% | HCT-116 colon 93.8% | HCC-2998 colon 105% | KM12 colon 95.9%

NS(=O)(=O)c1ccc(Nc2cc(-c3ccccc3)nc(SCC(=O)c3ccccc3)n2)cc1
inactive: SR leukemia 101% | OVCAR-8 ovarian 99.3% | OVCAR-5 ovarian 104% | OVCAR-4 ovarian 102% | SK-OV-3 ovarian 110% | IGROV1 ovarian 97.4% | HS 578T breast 107% | NCI/ADR-RES ovarian 101% | T-47D breast 97.5% | BT-549 breast 97.6% | MDA-MB-435 melanoma 93.4% | SW-620 colon 102% | MCF7 breast 89.5% | HCT-116 colon 101% | HCC-2998 colon 101% | KM12 colon 102%

Cc1ccc2c(c1)C(=O)/C(=C/c1cccc(F)c1)S2
inactive: SR leukemia 101% | OVCAR-8 ovarian 103% | OVCAR-4 ovarian 99.7% | SK-OV-3 ovarian 99% | IGROV1 ovarian 97.7% | HS 578T breast 104% | NCI/ADR-RES ovarian 109% | T-47D breast 101% | BT-549 breast 134% | MDA-MB-435 melanoma 98.1% | SW-620 colon 105% | MCF7 breast 73.7% | HCT-116 colon 105% | HCC-2998 colon 113% | KM12 colon 101%

O=C1/C(=C/C=C/c2ccco2)SC(=S)N1C1CCCCC1
inactive: SR leukemia 82.2% | OVCAR-8 ovarian 97.4% | OVCAR-5 ovarian 94% | OVCAR-4 ovarian 95.3% | SK-OV-3 ovarian 104% | IGROV1 ovarian 101% | HS 578T breast 101% | NCI/ADR-RES ovarian 99% | T-47D breast 68.8% | BT-549 breast 111% | MDA-MB-435 melanoma 85.3% | SW-620 colon 92.2% | MCF7 breast 54.3% | HCT-116 colon 99.8% | HCC-2998 colon 97.3% | KM12 colon 96.9%

O=C(NNc1nc2cc(F)ccc2n2cccc12)c1ccncn1
active: SR leukemia 8.74% | OVCAR-4 ovarian -6.78% | OVCAR-3 ovarian 5.01% | NCI/ADR-RES ovarian 5.87% | T-47D breast 4.38% | MCF7 breast 7.62%
inactive: OVCAR-8 ovarian 18.7% | OVCAR-5 ovarian 45% | IGROV1 ovarian 15.5% | HS 578T breast 42.8% | BT-549 breast 21.9% | MDA-MB-435 melanoma 31.5% | SW-620 colon 22.7% | HCT-116 colon 18.3% | HCC-2998 colon 53.2% | KM12 colon 23.1%

CC(=O)N1N=C(c2cccc(-n3cccc3)c2)CC1c1cccc(F)c1 (stereo not given)
inactive: SR leukemia 96.2% | OVCAR-8 ovarian 98.2% | OVCAR-5 ovarian 95.8% | OVCAR-4 ovarian 101% | SK-OV-3 ovarian 97.3% | IGROV1 ovarian 96.9% | HS 578T breast 91% | NCI/ADR-RES ovarian 95.9% | T-47D breast 89% | BT-549 breast 126% | MDA-MB-435 melanoma 102% | SW-620 colon 96% | MCF7 breast 75.1% | HCT-116 colon 92.5% | HCC-2998 colon 106% | KM12 colon 103%

C=CCn1c(SCC(=O)Nc2ccc(C(=O)/C=C/c3cccc([N+](=O)[O-])c3)cc2)nnc1-c1c[nH]c2ccccc12
inactive: RPMI-8226 leukemia 11.9% | OVCAR-8 ovarian 90.4% | OVCAR-4 ovarian 74.9% | SK-OV-3 ovarian 106% | IGROV1 ovarian 82.7% | OVCAR-3 ovarian 99.8% | HS 578T breast 102% | NCI/ADR-RES ovarian 101% | T-47D breast 59.8% | BT-549 breast 117% | MDA-MB-435 melanoma 98.4% | SW-620 colon 98.7% | MCF7 breast 25.4% | HCC-2998 colon 86% | KM12 colon 93.4%
active: HCT-116 colon -32.6%

O=C(c1ccc(O)cc1)[C@@H]1CN[C@@]2(C(=O)Nc3ccccc32)[C@H]1c1ccc(F)cc1
inactive: SR leukemia 87.5% | OVCAR-8 ovarian 99.2% | OVCAR-5 ovarian 104% | OVCAR-4 ovarian 102% | SK-OV-3 ovarian 115% | IGROV1 ovarian 95.3% | OVCAR-3 ovarian 117% | HS 578T breast 110% | NCI/ADR-RES ovarian 99.2% | T-47D breast 99.3% | BT-549 breast 79.7% | MDA-MB-435 melanoma 107% | SW-620 colon 105% | MCF7 breast 99% | HCT-116 colon 104% | HCC-2998 colon 113% | KM12 colon 102%

Cc1ccc2sc3c(c2c1)OC(N)=C(C#N)C3c1ccc(Cl)cc1 (stereo not given)
inactive: RPMI-8226 leukemia 93.2% | OVCAR-8 ovarian 96.7% | OVCAR-5 ovarian 93.4% | OVCAR-4 ovarian 91.1% | SK-OV-3 ovarian 85.7% | IGROV1 ovarian 65.2% | HS 578T breast 78.3% | NCI/ADR-RES ovarian 76.2% | T-47D breast 56.6% | BT-549 breast 26.3% | SW-620 colon 63.4% | MCF7 breast 13.8% | HCT-116 colon 88% | HCC-2998 colon 84.8% | KM12 colon 45.5%
active: MDA-MB-435 melanoma -10.7%

COc1cc(OC)cc(C(=O)Nc2sc3c(c2C(N)=O)CCC(=O)C3)c1
inactive: OVCAR-8 ovarian 42.1% | OVCAR-5 ovarian 48.3% | SK-OV-3 ovarian 106% | IGROV1 ovarian 48.8% | OVCAR-3 ovarian 14.8% | HS 578T breast 23.7% | NCI/ADR-RES ovarian 53.9% | BT-549 breast 11.1% | MDA-MB-435 melanoma 41.7% | SW-620 colon 18.6% | MCF7 breast 24.4% | HCC-2998 colon 88.3% | KM12 colon 12%
active: RPMI-8226 leukemia 1.86% | OVCAR-4 ovarian 9.16% | T-47D breast 7.67% | HCT-116 colon 7.89%

CCN1CCN(C(=O)[C@]23CCC(C)(C)C[C@H]2C2=CC[C@@H]4[C@@]5(C)Cc6c([nH]c7ccccc67)C(C)(C)[C@@H]5CC[C@@]4(C)[C@]2(C)CC3)CC1
inactive: RPMI-8226 leukemia 84.9% | OVCAR-8 ovarian 91.8% | OVCAR-5 ovarian 80.1% | OVCAR-4 ovarian 99.7% | SK-OV-3 ovarian 106% | IGROV1 ovarian 88.7% | OVCAR-3 ovarian 106% | HS 578T breast 87.1% | NCI/ADR-RES ovarian 87% | T-47D breast 72.6% | BT-549 breast 101% | MDA-MB-435 melanoma 91.4% | SW-620 colon 98.1% | MCF7 breast 78.1% | HCT-116 colon 77.7% | HCC-2998 colon 106% | KM12 colon 86.2%

CC(C)(C)c1ccc(CC(=O)Nc2sc3c(c2C(N)=O)CCC(=O)C3)cc1
active: RPMI-8226 leukemia -20.7% | OVCAR-4 ovarian -32.2% | SK-OV-3 ovarian 9.81% | IGROV1 ovarian 8.85% | OVCAR-3 ovarian -36% | NCI/ADR-RES ovarian 3.51% | T-47D breast -15.4% | BT-549 breast 9.57% | MDA-MB-435 melanoma 1.24% | SW-620 colon 3.83% | MCF7 breast 5.89% | HCT-116 colon 5.7% | KM12 colon -3.85%
inactive: OVCAR-8 ovarian 11.1% | HS 578T breast 33.6% | HCC-2998 colon 25.5%

C=C(C)[C@@H]1CC[C@]2(C(=O)NCCCCCN(CCC#N)CCC#N)CC[C@]3(C)[C@H](CC[C@@H]4[C@@]5(C)CCC(=O)C(C)(C)[C@@H]5CC[C@]43C)[C@@H]12
inactive: SR leukemia 80.4% | OVCAR-8 ovarian 106% | OVCAR-5 ovarian 96.2% | OVCAR-4 ovarian 86% | SK-OV-3 ovarian 118% | IGROV1 ovarian 97.6% | OVCAR-3 ovarian 111% | HS 578T breast 103% | NCI/ADR-RES ovarian 108% | T-47D breast 106% | BT-549 breast 92.9% | MDA-MB-435 melanoma 99.7% | SW-620 colon 97.4% | MCF7 breast 86.2% | HCT-116 colon 95.5% | HCC-2998 colon 110% | KM12 colon 101%

COc1cc2nc(Cl)nc(Nc3cccc(C4=Nc5c(N)nc(N)nc5NC(c5ccc(Br)cc5)C4)c3)c2cc1OC (stereo not given)
active: RPMI-8226 leukemia -2.07% | HCT-116 colon -10.5%
inactive: OVCAR-8 ovarian 54.6% | OVCAR-5 ovarian 113% | OVCAR-4 ovarian 103% | SK-OV-3 ovarian 125% | IGROV1 ovarian 94.1% | OVCAR-3 ovarian 72.6% | HS 578T breast 79.8% | NCI/ADR-RES ovarian 86.6% | T-47D breast 85.1% | BT-549 breast 87.8% | MDA-MB-435 melanoma 47.4% | SW-620 colon 46.5% | MCF7 breast 39.3% | HCC-2998 colon 41.5% | KM12 colon 24.3%

COc1cc(OC)c(S(N)(=O)=O)cc1C(C)=O
inactive: RPMI-8226 leukemia 103% | OVCAR-8 ovarian 104% | OVCAR-5 ovarian 107% | OVCAR-4 ovarian 102% | SK-OV-3 ovarian 109% | IGROV1 ovarian 112% | HS 578T breast 112% | NCI/ADR-RES ovarian 111% | T-47D breast 98.3% | BT-549 breast 115% | MDA-MB-435 melanoma 107% | SW-620 colon 113% | MCF7 breast 89.8% | HCT-116 colon 114% | HCC-2998 colon 106% | KM12 colon 104%

CN1CCN(Cc2ccc(NC(=O)c3cncc(C#Cc4cnc5ccc(NCCCO)nn45)c3)cc2C(F)(F)F)CC1
inactive: NCI/ADR-RES ovarian 74.1%
active: SR leukemia -15.6% | OVCAR-8 ovarian -8.06% | OVCAR-4 ovarian -19.9% | SK-OV-3 ovarian -47.5% | IGROV1 ovarian 9.68% | HS 578T breast -26.5% | T-47D breast 1.95% | BT-549 breast -81.5% | MDA-MB-435 melanoma -39.8% | SW-620 colon -34.6% | MCF7 breast -34.5% | HCT-116 colon -83.6% | HCC-2998 colon -9.99% | KM12 colon -12.1%
